# Data reported in PubChem BioAssay AID1159580 (chemical genetic matrix, 2015).
# Out of some 5,500 compounds screened, about 2,000 (36%) were called active. Not shown: some 18% with an inconclusive outcome. This is one part of the list. A number with no mark means an inactive call. Cut-off read from the data, not from the text of the source: active = normalized growth mostly below about 0.91 (no sharp cut-off); inconclusive = no clear call, values can overlap the other calls; inactive = mostly above about 0.92.
# Assay: chemical genetic growth profiling, strain panel (AID 1159580);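 note: tested at 20 µM; growth read once vehicle control cultures reached saturation at 30 °C; 1 = growth at the plate median or of vehicle wells; lower values mean less growth of the strain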
# Conditions: S. cerevisiae deletion strains, growth OD
smiles,measurement,setting,value
CC(C)(OC(=O)c1ccccc1)[C@@H]1Cc2cc3ccc(=O)oc3cc2O1,normalized growth,"locus YBR021W, strain FUR4, hits give low values",0.939
same,normalized growth,"locus YBR229C, strain ROT2, hits give low values",0.986
same,normalized growth,"locus YCL029C, strain bik1, hits give low values",1.01
same,normalized growth,"locus YDL035C, strain GPR1, hits give low values",0.927
same,normalized growth,"locus YDL074C, strain BRE1, hits give low values",0.95
same,normalized growth,"locus YDL101C, strain DUN1, hits give low values",0.975
same,normalized growth,"locus YDL185W, strain tfp1, hits give low values",0.956
same,normalized growth,"locus YDL192W, strain arf1, hits give low values",0.982
same,normalized growth,"locus YDR101C, strain arx1, hits give low values",0.975
same,normalized growth,"locus YDR150W, strain NUM1, hits give low values",0.989
same,normalized growth,"locus YDR162C, strain NBP2, hits give low values",0.834 (active)
same,normalized growth,"locus YDR318W, strain mcm21, hits give low values",0.954
same,normalized growth,"locus YDR388W, hits give low values",0.994
same,normalized growth,"locus YDR502C, strain sam2, hits give low values",0.956
same,normalized growth,"locus YEL061C, strain CIN8, hits give low values",0.992
same,normalized growth,"locus YER110C, hits give low values",0.973
same,normalized growth,"locus YER155C, strain BEM2, hits give low values",0.999
same,normalized growth,"locus YER167W, strain BCK2, hits give low values",0.991
same,normalized growth,"locus YGL078C, strain dbp3, hits give low values",0.957
same,normalized growth,"locus YGL086W, strain mad1, hits give low values",0.987
same,normalized growth,"locus YGL248W, strain PDE1, hits give low values",0.94
same,normalized growth,"locus YGR078C, strain PAC10, hits give low values",0.945
same,normalized growth,"locus YGR135W, strain pre9, hits give low values",0.951
same,normalized growth,"locus YGR229C, strain SMI1, hits give low values",0.885
same,normalized growth,"locus YGR252W, strain gcn5, hits give low values",0.805
same,normalized growth,"locus YHR030C, strain SLT2, hits give low values",0.989
same,normalized growth,"locus YHR079C, strain IRE1 (second series), hits give low values",1
same,normalized growth,"locus YHR094C, strain hxt1, hits give low values",1
same,normalized growth,"locus YHR129C, strain ARP1, hits give low values",0.989
same,normalized growth,"locus YHR200W, strain rpn10, hits give low values",0.976
same,normalized growth,"locus YIL066C, strain RNR3, hits give low values",0.927
same,normalized growth,"locus YIL073C, strain SPO22, hits give low values",0.945
same,normalized growth,"locus YIL125W, strain kgd1, hits give low values",1
same,normalized growth,"locus YIR030C, strain dcg1, hits give low values",0.988
same,normalized growth,"locus YJL095W, strain BCK1, hits give low values",0.89
same,normalized growth,"locus YJL134W, strain LCB3, hits give low values",0.989
same,normalized growth,"locus YJL168C, strain set2, hits give low values",0.983
same,normalized growth,"locus YJL187C, strain SWE1 (second series), hits give low values",0.958
same,normalized growth,"locus YJR043C, strain POL32, hits give low values",0.978
same,normalized growth,"locus YJR075W, strain HOC1, hits give low values",0.976
same,normalized growth,"locus YKL009W, strain mrt4, hits give low values",0.958
same,normalized growth,"locus YKL068W, hits give low values",0.992
same,normalized growth,"locus YKL085W, strain MDH1 (second series), hits give low values",1
same,normalized growth,"locus YKL085W, strain MDH1, hits give low values",1
same,normalized growth,"locus YKR001C, strain vps1, hits give low values",0.997
same,normalized growth,"locus YLR039C, strain RIC1, hits give low values",1.05
same,normalized growth,"locus YLR058C, strain SHM2, hits give low values",0.975
same,normalized growth,"locus YLR102C, strain apc9, hits give low values",0.984
same,normalized growth,"locus YLR262C, strain YPT6, hits give low values",1.02
same,normalized growth,"locus YLR268W, strain sec22, hits give low values",0.977
same,normalized growth,"locus YLR330W, strain CHS5, hits give low values",0.976
same,normalized growth,"locus YLR342W, strain FKS1 (second series), hits give low values",1.01
same,normalized growth,"locus YLR371W, strain rom2, hits give low values",0.994
same,normalized growth,"locus YLR418C, strain cdc73, hits give low values",0.828 (active)
same,normalized growth,"locus YML016C, strain PPZ1, hits give low values",0.982
same,normalized growth,"locus YML032C, strain rad52, hits give low values",0.97
same,normalized growth,"locus YML124C, strain tub3, hits give low values",0.974
same,normalized growth,"locus YMR078C, strain ctf18, hits give low values",0.976
same,normalized growth,"locus YMR223W, strain ubp8, hits give low values",0.945
same,normalized growth,"locus YMR307W, strain GAS1, hits give low values",0.895
same,normalized growth,"locus YNL067W, strain RPL9B, hits give low values",0.96
same,normalized growth,"locus YNL128W, strain TEP1, hits give low values",0.981
same,normalized growth,"locus YNL233W, strain BNI4, hits give low values",0.968
same,normalized growth,"locus YNL250W, strain rad50, hits give low values",0.991
same,normalized growth,"locus YNL271C, strain bni1, hits give low values",0.938
same,normalized growth,"locus YNL298W, strain CLA4, hits give low values",0.942
same,normalized growth,"locus YNL307C, strain MCK1, hits give low values",0.975
same,normalized growth,"locus YNL322C, strain KRE1, hits give low values",0.984
same,normalized growth,"locus YNR052C, strain pop2, hits give low values",0.983
same,normalized growth,"locus YOL006C, strain TOP1, hits give low values",0.761
same,normalized growth,"locus YOL012C, strain htz1",1.01
same,normalized growth,"locus YOL147C, strain pex11, hits give low values",0.986
same,normalized growth,"locus YOR061W, strain CKA2, hits give low values",0.976
same,normalized growth,"locus YOR069W, strain VPS5, hits give low values",0.983
same,normalized growth,"locus YOR136W, strain idh2, hits give low values",0.987
same,normalized growth,"locus YOR144C, strain elg1, hits give low values",0.973
same,normalized growth,"locus YOR184W, strain ser1, hits give low values",0.861 (active)
same,normalized growth,"locus YOR316C, strain cot1, hits give low values",0.976
same,normalized growth,"locus YPL241C, strain CIN2, hits give low values",0.982
same,normalized growth,"locus YPR119W, strain clb2, hits give low values",0.993
same,normalized growth,"locus YPR141C, strain kar3, hits give low values",0.995
same,normalized growth,"locus YPR163C, strain tif3, hits give low values",0.973
same,normalized growth,"locus YPR167C, strain met16, hits give low values",0.98
same,normalized growth,"strain wtn01, hits give low values",0.986
